# This is a sample that favours compounds with a hit; in the whole collection about 1.2% have one here.
# RGS4-Gao reg: modulators of RGS4 binding to Galphao, primary screen, biochemical, multiplexed bead flow cytometry; AID 1415, 2008; actives 0.33% (n = 220,000); binding response (% of control), % at 10 µM; actives lie on both sides; Guanine nucleotide-binding protein G(o) subunit alpha (Homo sapiens), P09471; in the data active = binding response below about 49% or above about 150%; inactive = in between;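 also: fluorescent Galphao activated with aluminum fluoride binding bead-coupled RGS4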
# RGS8-Gao: RGS8-Galphao binding modulators, primary screen, biochemical, multiplexed bead flow cytometry. Guanine nucleotide-binding protein G(o) subunit alpha (Homo sapiens), P09471. actives lie on both sides. response (percent of control binding), % at 10 µM. actives 0.34% (n = 220,000). AID 1423, 2008; in the data active = response below about 60% or above about 140%; inactive = in between;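 also: Galphao activated as the GDP aluminium fluoride complex binding bead-coupled RGS8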
# RGS16-Gao HTS: modulators of RGS16 binding to Galphao, primary screen, biochemical, human proteins, multiplexed bead flow cytometry. Regulator of G-protein signaling 16 (Homo sapiens) + Guanine nucleotide-binding protein …. bead-based flow cytometry RGS16-Galphao binding, fluorescence; actives lie on both sides. binding response (% of control), % at 10 µM. actives 0.38% (n = 220,000). AID 1441, 2008; call rule not given here;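 also: Galphao activated by GDP with aluminum fluoride before binding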
# Target sequence (O15492 whole entry, looked up): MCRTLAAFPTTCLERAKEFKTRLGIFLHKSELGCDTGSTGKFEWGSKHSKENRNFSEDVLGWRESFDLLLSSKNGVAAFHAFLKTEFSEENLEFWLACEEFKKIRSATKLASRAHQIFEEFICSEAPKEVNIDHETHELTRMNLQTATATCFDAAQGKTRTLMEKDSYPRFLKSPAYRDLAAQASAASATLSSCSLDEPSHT
# Target sequence (P09471 whole entry, looked up): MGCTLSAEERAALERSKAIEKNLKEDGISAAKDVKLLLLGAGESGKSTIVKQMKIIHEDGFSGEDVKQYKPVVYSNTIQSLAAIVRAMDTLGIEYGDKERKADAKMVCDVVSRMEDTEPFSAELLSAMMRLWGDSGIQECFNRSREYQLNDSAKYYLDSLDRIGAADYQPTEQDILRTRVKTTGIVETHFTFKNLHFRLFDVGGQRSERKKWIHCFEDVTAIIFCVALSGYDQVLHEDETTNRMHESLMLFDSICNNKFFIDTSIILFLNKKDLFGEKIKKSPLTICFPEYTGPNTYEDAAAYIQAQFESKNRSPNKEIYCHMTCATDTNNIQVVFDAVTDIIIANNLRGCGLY
# GSH bead fluor: compound fluorescence on glutathione beads, profiling panel, artefact control, biophysical, 488/530 nm, flow cytometry; GSH beads flow cytometry, compound fluorescence 488/530 nm; active compounds read high; fluorescence (KMESF) at 10 µM; actives 0.25% (n = 190,000); AID 1776, 2009; in the data active = fluorescence above about 89;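 also: glutathione beads carrying GST-tagged Bcl family fusion proteins plus one bare bead set; values are compound well signal with DMSO vehicle wells as background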
# RGS7-Gao: RGS7-Galphao binding modulators, primary screen, biochemical, multiplexed bead flow cytometry. Guanine nucleotide-binding protein G(o) subunit alpha (Homo sapiens), P09471. actives 0.35% (n = 220,000). actives lie on both sides. binding response (% of control), % at 10 µM; in the data active = binding response below about 49% or above about 150%; inconclusive = no clear call, values can overlap the other calls; inactive = in between;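 also: fluorescent Galphao held in activated GDP-AlF4 state binding bead-coupled RGS7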
# Avidin fluor: green autofluorescence of compounds with avidin beads – biophysical, 488/530 nm, flow cytometry, artefact control, profiling panel | compound fluorescence 488/530 nm; active compounds read high | actives 0.38% (n = 220,000) | fluorescence (KMESF) at 10 µM | AID 1775, 2009; in the data active = fluorescence above about 47
# * = called active by the depositor; ? = inconclusive; . = no result shown.
SMILES,RGS4-Gao reg,RGS8-Gao,RGS16-Gao HTS,GSH bead fluor,RGS7-Gao,Avidin fluor
CN1CCCC(OC(=O)c2cc(Cl)ccc2Cl)C1 (configuration not stated),96.7,99.8,101.6,258*,100.4,7
CCOC(=O)c1cnn(-c2ccc(C)cc2)c1N,104.3,104.0,102.5,255*,94.7,8
CC(C)(C)OC(=O)N1CCC(c2cc(=O)n3[nH]cc(C(=O)Nc4ccc(F)c(Cl)c4)c3n2)CC1,101.1,99.1,98.7,.,?,7
CCOC(=O)/C=C1\SCC(=O)N1Cc1nnc(-c2ccccc2Br)o1,97.9,97.9,97.6,22,101.2,50*
O=C(O)c1ccc2c(c1)C(=O)N(N1C(=O)c3ccccc3C1=O)C2=O,101.4,98.9,116.4,111*,105.8,24
CN1CC(=O)N(CC(=O)NCc2ccc3c(c2)OCO3)C1=O,101.5,104.7,106.3,283*,100.3,8
C/C(=N/OC(=O)c1ccccc1)c1oc(C)nc1C,98.6,102.2,124.8,.,?,2
CCc1ccc(-c2nc(NC(=S)NC(=O)c3cccs3)sc2C)cc1,98.8,98.1,97.5,24,114.2,57*
CCOC(=O)C1CCCN(C(=O)/C=C/c2ccc(Cl)cc2)C1 (configuration not stated),103.9,101.1,108.9,21,106.0,4
CCOC(=O)/C=C(\C)Nc1cc(C)nn1-c1ccccc1,23.2*,8.3*,-13.4,22,10.8*,0
N#CC(C(=O)Nc1ccc(Cl)c(Cl)c1)=C1Nc2ccccc2N1,99.5,101.5,102.4,26,105.4,50*
N#CCOC(=O)c1c2c(nc3ccccc13)CCC2,100.1,102.9,105.5,18,103.5,26
Cc1cccc(OCCSc2nc(N)cc(N)n2)c1,126.6,129.2,128.7,.,?,5
O=C(CCc1nnc(Cc2c[nH]c3ccccc23)o1)NCC1CC12CCCCC2 (configuration not stated),102.3,101.5,102.5,11,101.2,12
Cn1c(NC(=O)/C=C\c2ccccc2)cc(=O)n(C)c1=O,103.3,106.0,111.7,8,103.4,22
COc1ccc(CN2C(=O)c3ccccc3C2C(=O)NC2CCC(C)CC2)c(OC)c1 (configuration not stated),104.5,102.5,102.1,10,106.9,5
COC(=O)C(C)N1C(=O)S/C(=C/c2cc(C)n(-c3ccccn3)c2C)C1=O (configuration not stated),103.8,104.0,97.8,267*,101.1,8
CC1CCN(CC(=O)Nc2ccc(N3CCCCCC3)cc2)CC1,103.2,102.4,101.6,23,102.7,9
Cc1nnc(-c2cnn(-c3ccccc3)c2N)n1Cc1cccc(C(F)(F)F)c1,106.1,103.6,104.6,12,102.6,17
O=S(=O)(CCc1ccncc1)C1Cc2cccc3cccc1c23 (configuration not stated),89.1,95.9,97.7,.,?,10
CC1N(O)C(C)(C)C(c2ccccc2)=[N+]1[O-] (configuration not stated),81.7,81.4,77.4,103*,83.9,3
COC(=O)CSc1nnc(-c2ccco2)n1Cc1ccco1,106.8,104.2,119.4,27,127.1,72*
Cc1ccc(C2=N/C(=C/N3CCOCC3)C(=O)O2)cc1,91.7,86.1,52.8,30,92.8,9
COc1ccc(-c2cc3ccccc3oc2=O)cc1NC(=O)c1ccc(Br)o1,148.4,106.4,148.6,30,123.3,47*
CN(CCOc1ccccc1)S(=O)(=O)c1ccc2oc3ccccc3c2c1,107.5,100.5,99.6,29,118.2,60*
Cc1cccc(OCc2nnc(SCC(=O)NCCc3ccccc3)o2)c1,98.5,100.2,102.4,243*,104.3,10
O=C(/C=C/c1ccc2c(c1)OCO2)Nc1nc2ccc(F)cc2s1,98.8,99.7,99.0,.,?,10

# Bioassay records: PubChem BioAssay, NMMLSC
